Outcome and Potency data for 23 compounds are collected here from PubChem BioAssay (NCATS).

Test [1] can be described thus: MultiTox-Fluor Cytotoxicity Assay - LYMP1-001 - Dead Cells (AID 946).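 Note: cells exposed to compound for 16 h.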 To be noted: LYMP1-001 lymphoblastoid cells, dead-cell protease fluorescence; series mostly up to 92.2 µM. The method, boiled down: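 Seed 2500 LYMP1-001 cells/well, incubate 5 hr at 37 C; add compound, 16 hr at 37 C; add MultiTox-Fluor reagent, 60 min RT; read dead-cell fluorescence Ex/Em=485/520. Normalize to DMSO and 15 uM tetraoctylammonium bromide.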

The nature of test [2]: MultiTox-Fluor Cytotoxicity Assay - LYMP1-001 - Live Cells (AID 947). Note: potency is the fitted concentration of half-maximal effect. To be noted: LYMP1-001 lymphoblastoid cells, live-cell protease fluorescence viability; series mostly up to 92.2 µM.
Test [3] in a line: Cell Viability - LYMP1-002 - Assay at 16 hr (AID 948). Note: potency is the fitted concentration of half-maximal effect. To be noted: LYMP1-002 lymphoblastoid cell viability; series mostly up to 92.2 µM. The method, boiled down: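 LYMP1-002 human lymphoblastoid cells, 2500/well; 5 hr 37 C; cpd 16 hr 37 C; CellTiter-Glo 30 min RT; luminescence (ATP). Concentration-response, Hill-fit AC50. Pos ctrl tetraoctylammonium bromide.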
Test [4] is described as follows: MultiTox-Fluor Cytotoxicity Assay - LYMP1-002 - Live Cells (AID 955).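 Note: cells exposed to compound for 16 hours.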 Note: potency is the fitted concentration of half-maximal effect. The following applies: LYMP1-002 lymphoblastoid live-cell protease fluorescence viability; series mostly up to 46.1 µM. The method, boiled down: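 LYMP1-002 lymphoblastoid cells; 2500 cells/well; 16 hr compound exposure, 37 C; MultiTox-Fluor reagent 60 min RT; live-cell fluorescence Ex/Em=405/510; qHTS concentration-response, Hill-equation AC50; tetraoctylammonium bromide positive control.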

The nature of test [5]: MultiTox-Fluor Cytotoxicity Assay - LYMP1-002 - Dead Cells (AID 960).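 Note: cells exposed to compound for 16 h at 37 °C; nearly all actives have a fitted effect of over 60% in size.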 The following applies: LYMP1-002 lymphoblastoid cells, dead-cell protease fluorescence; series mostly up to 46.1 µM. The method, boiled down: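 Readout: fluorescence at 485/520 from cell-impermeant bis-AAF-R110 cleaved by proteases leaking from damaged cells. LYMP1-002 lymphoblastoid line, 16 hr compound treatment at 37 C, concentration-response in qHTS format; Hill-equation AC50 values.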

Test [6] is described as follows: MultiTox-Fluor Cytotoxicity Assay - LYMP1-003 - Dead Cells (AID 961).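 Note: cells exposed to compound for 16 h at 37 °C; nearly all actives have a fitted effect of over 70% in size.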 Note: potency is the fitted concentration of half-maximal effect. The following applies: LYMP1-003 lymphoblastoid cells, dead-cell protease fluorescence; series mostly up to 92.2 µM. The method in brief:
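LYMP1-003 lymphoblastoid, 2500 cells/well, 5 hr settle then 16 hr cpd at 37 C; MultiTox-Fluor reagent 60 min RT; Ex/Em 485/520 dead-cell signal; norm. DMSO = 0%, 15 uM tetraoctylammonium bromide = 100%; Hill AC50.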

A short description of test [7]: MultiTox-Fluor Cytotoxicity Assay - LYMP1-003 - Live Cells (AID 962).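 Note: cells exposed to compound for 16 hours at 37 °C.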 Note: potency is the fitted concentration of half-maximal effect. The following applies: LYMP1-003 lymphoblastoid cells, MultiTox-Fluor live-cell protease fluorescence; series mostly up to 92.2 µM. The method, boiled down:
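Readout: live-cell fluorescence (Ex/Em=405/510) from GF-AFC cleavage after 60 min MultiTox-Fluor reagent at room temperature. Lymphoblastoid LYMP1-003 cells, 16 hr compound treatment, 37 C. Concentration-response fitted to standard Hill equation for AC50.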

Test [8] is described as follows: Cell Viability - LYMP1-003 - Assay at 24 hr (AID 963). Note: potency is the fitted concentration of half-maximal effect. To be noted: LYMP1-003 lymphoblastoid cell viability; series mostly up to 92.2 µM. The method, boiled down:
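CellTiter-Glo luminescence (intracellular ATP) read after 24 hr, 37 C compound exposure of 2500 LYMP1-003 human lymphoblastoid cells/well in complete medium; qHTS concentration series; AC50 via standard Hill equation.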

In test [9] the target is Pyruvate kinase PKM (Homo sapiens) (UniProt P14618). The experiment in a line: qHTS Assay for Activators of Human Muscle Pyruvate Kinase (AID 954; active = well fitted curve in the direction sought with a large enough effect, not every such curve was filed as active). To be noted: purified human muscle pyruvate kinase, luciferase-coupled luminescence, 1 h; series mostly up to 57.5 µM. The method, boiled down:
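PKM2, human, >95% pure, 0.1 nM; PEP 0.5 mM (Km), ADP 0.1 mM; 50 mM imidazole pH 7.2, 50 mM KCl, 0.01% Tween 20, 0.05% BSA; 1 h RT; luciferase luminescence readout.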
(Quantitative high-throughput screening tests each substance at several concentrations.)

In test [10] the target is Alpha-galactosidase (Coffea arabica) (UniProt Q42656). Briefly: Counterscreen for Glucocerebrosidase Inhibitors: qHTS Assay for Coffee Bean alpha-Galactosidase at pH 4.5 (AID 957). To be noted: purified coffee bean alpha-galactosidase, fluorogenic substrate; series mostly up to 76.9 µM. The method, boiled down: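 Fluorogenic read-out: 4-methylumbelliferone at Ex 365/Em 440 nm after NaOH/glycine stop (pH 10). Enzyme 2 nM, 4-MU-alpha-galactoside 80 uM, citrate buffer pH 4.5, 20 min RT; normalized to no-enzyme and enzyme controls.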
Chain of Alpha-galactosidase (Coffea arabica) (Q42656 whole entry, looked up): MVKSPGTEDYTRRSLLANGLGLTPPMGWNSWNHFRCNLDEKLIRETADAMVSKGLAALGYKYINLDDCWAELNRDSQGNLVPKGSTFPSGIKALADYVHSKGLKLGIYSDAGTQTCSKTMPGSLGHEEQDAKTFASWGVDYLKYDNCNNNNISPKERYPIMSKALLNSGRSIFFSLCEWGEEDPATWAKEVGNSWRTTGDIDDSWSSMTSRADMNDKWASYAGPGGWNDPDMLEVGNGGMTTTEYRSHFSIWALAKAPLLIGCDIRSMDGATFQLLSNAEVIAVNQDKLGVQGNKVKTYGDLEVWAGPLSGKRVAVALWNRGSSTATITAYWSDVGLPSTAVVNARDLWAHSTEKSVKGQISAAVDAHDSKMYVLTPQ
(Counterscreens check selectivity or assay interference.)

Results filed as inconclusive are left out. Active and inactive are the calls of the source. Unless noted, calls come from the whole dose curve; as a rule, active = well fitted curve in the direction sought with a large enough effect; inconclusive = small, poorly fitted or top-dose-only effect, or another doubt; inactive = no such curve, though single readings can be large; an effect the other way counts as inactive or inconclusive.

Chain of Pyruvate kinase PKM (Homo sapiens) (P14618 whole entry, looked up): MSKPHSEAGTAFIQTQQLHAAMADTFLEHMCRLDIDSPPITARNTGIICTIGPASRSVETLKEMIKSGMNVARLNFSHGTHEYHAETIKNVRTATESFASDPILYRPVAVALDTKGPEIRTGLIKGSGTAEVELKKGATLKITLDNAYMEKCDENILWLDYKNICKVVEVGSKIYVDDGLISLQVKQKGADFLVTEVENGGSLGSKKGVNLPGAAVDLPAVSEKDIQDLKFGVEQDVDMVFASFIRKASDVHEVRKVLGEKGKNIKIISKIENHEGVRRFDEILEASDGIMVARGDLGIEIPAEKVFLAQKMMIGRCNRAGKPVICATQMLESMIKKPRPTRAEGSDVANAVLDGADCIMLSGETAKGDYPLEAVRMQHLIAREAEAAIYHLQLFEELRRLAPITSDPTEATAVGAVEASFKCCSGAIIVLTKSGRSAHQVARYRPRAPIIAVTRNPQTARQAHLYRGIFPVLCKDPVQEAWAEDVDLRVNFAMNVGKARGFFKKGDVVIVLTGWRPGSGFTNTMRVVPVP

For the compound `CN(C)NC(=O)CCC(=O)O`, the result in test [1] and in test [5] was inactive. For the same compound, the Potency entry in [2], in test [3], in test [4], in [6], in test [7] and in test [8] was “inactive” in each case.
For `OCCCBr`, the outcome in test [1] and in test [5] was inactive. The Potency entry in test [3], in test [4], in [6], in test [7] and in test [8] was “inactive” throughout.
As to `CCCCCCCCc1ccc(O)cc1`, the result in test [1] and in test [5] was inactive. The Potency result in test [2], in test [3], in test [4], in test [6], in test [7] and in [8] was “inactive” throughout.
For `COC(C)(C)CCCC(C)C/C=C/C(C)=C/C(=O)OC(C)C` (stereo unspecified), the outcome in test [1] and in test [5] was inactive. The Potency result in test [2], in [3], in test [4], in test [6], in test [7] and in test [8] was “inactive” throughout.
With `CCCN1CCC[C@H](c2cccc(O)c2)C1`, the result in test [9] and in test [10] was inactive.
Take `Nc1ccc(Cl)cc1`: the outcome in test [1] and in test [5] was inactive. The Potency entry in test [2], in [3], in test [4], in [6], in [7] and in test [8] was “inactive” throughout.
Take `CN(C)[C@@H]1C(=O)C(C(N)=O)=C(O)[C@@]2(O)C(=O)C3=C(O)c4c(O)cccc4[C@@](C)(O)[C@H]3[C@H](O)[C@@H]12`: the call in [1] and in test [5] was inactive. For the same compound, the Potency result in test [2], in test [3], in test [4], in test [6], in test [7] and in test [8] was “inactive” each time.
Regarding `CCCN1CCO[C@@H]2c3cc(O)ccc3OC[C@H]21`, the call in test [9] and in test [10] was inactive.
As to `COc1ccc(C(c2ccc(OC)cc2)C(Cl)(Cl)Cl)cc1`, the call in test [1] was inactive. In addition, the Potency result in test [2], in [3], in [4], in test [6], in test [7] and in test [8] was “inactive” throughout.
On to `CC(C)Oc1cccnc1N(C)C1CCN(Cc2ccccc2)CC1`, for which the compound was classed as inactive in test [9] and in test [10].
For the compound `Clc1cnc(Oc2ccc(Oc3ncc(Cl)cc3Cl)cc2)c(Cl)c1`, the compound was called inactive in test [9] and in [10].
With `S=C(NC1CCCCC1)N1CCC(c2cnc[nH]2)CC1`, the outcome in [9] and in test [10] was inactive.
As to `CCCCOC(=O)c1ccccc1C(=O)OCc1ccccc1`, in [1], the call was inactive. Further, the Potency result in [2], in test [3], in [4], in test [6], in [7] and in test [8] was “inactive” each time.
Turning to `O=C(O)COc1ccccc1`, the call in test [1] and in test [5] was inactive. Besides, the Potency result in test [3], in test [4], in test [6], in [7] and in test [8] was “inactive” throughout.
In the case of `Nc1ccc([N+](=O)[O-])cc1`, the outcome in [1] and in [5] was inactive. Moreover, the Potency result in [2], in test [3], in test [4], in test [6], in [7] and in test [8] was “inactive” each time.
On to `CCCCC(CC)COC(=O)c1ccccc1C(=O)OCC(CC)CCCC` (stereo unspecified), for which the compound was called inactive in test [1]. Also, the Potency result in [2], in test [3], in [4], in [6], in [7] and in [8] was “inactive” throughout.
Take `NC(N)=NOCCC(N)C(=O)O` (stereo unspecified): the compound was classed as inactive in test [9] and in [10].
Turning to `O=[N+]([O-])c1cc([N+](=O)[O-])c2ccccc2c1`, the result in test [1] and in test [5] was inactive. Further, the Potency result in [2], in test [3], in test [4], in test [6], in test [7] and in test [8] was “inactive” throughout.
Consider `CC(=O)[O][Hg][c]1ccccc1`, for which the Potency in test [2] was 5.01 µM (active); in test [3] it was 6.31 µM (active); in test [4], 3.16 µM (active); in test [6], 2.51 µM (active); in [7], 3.16 µM (active); in test [8] it was 3.16 µM (active). Besides, in [5], the compound was called inactive.
On to `Cc1cc(O)ccc1Cl`, for which the outcome in test [1] and in test [5] was inactive. The Potency entry in [2], in test [3], in test [4], in [6], in test [7] and in test [8] was “inactive” in each case.
Take `c1cc2ccc3cccc4ccc(c1)c2c34`: the compound was called inactive in [1] and in test [5]. The Potency entry in test [2], in test [3], in [4], in test [6], in [7] and in test [8] was “inactive” throughout.
As for `CC(C)(O)C(=O)Nc1ccc([N+](=O)[O-])c(C(F)(F)F)c1`, the compound was classed as inactive in test [1]. The Potency result in [2], in test [3], in test [4], in [6], in test [7] and in [8] was “inactive” throughout.
Take `O=[N+]([O-])c1c2ccccc2cc2ccccc12`: the compound was classed as inactive in [1] and in test [5]. Moreover, the Potency entry in test [2], in test [3], in test [4], in test [6], in [7] and in [8] was “inactive” in each case.
